# Counter-ions that a name gives are not always drawn.
# Test system: NCI-H1688
# Assay: inhibition of cell viability relative to untreated control (fraction); higher = stronger growth inhibition, active = 0.5 or more
# Conditions: 30 µM; 24 h
# Description: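 Natural product library (TargetMol, 640 compounds) screened on NCI-H1688 SCLC cells at 30 µM for 24 h; viability by CCK-8 absorbance at 450 nm, normalised to untreated control and expressed as inhibition rate (fraction). Compounds with >50% reduction in viability were selected as hits.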
row,SMILES,inhibition of cell viability
1,C[C@]12CCC(=O)C=C1CC[C@@H]1[C@@H]2CC[C@@]2(C)[C@H]1CC[C@]2(C)O [17-Methyltestosterone],0.403 (inactive)
2,CC(C)=CCOc1c2occc2cc2ccc(=O)oc12 [Imperatorin],0.0251 (inactive)
3,CC(C)=CCC[C@](C)(O)[C@H]1CC[C@]2(C)[C@@H]1[C@H](O)C[C@@H]1[C@@]3(C)CC[C@H](O[C@@H]4O[C@H](CO)[C@@H](O)[C@H](O)[C@H]4O)C(C)(C)[C@@H]3CC[C@]12C [Ginsenoside Rh2],0.269 (inactive)
4,CNCC(O)c1ccc(O)cc1 (stereo not given) [Synephrine],0.204 (inactive)
5,C[C@@H]1C(=O)O[C@H]2[C@H](O)[C@@]34O[C@@H]5OC(=O)[C@H](O)[C@@]56[C@H](C(C)(C)C)[C@H](O)C(OC3=O)[C@]64[C@@]12O (stereo not given in full) [Ginkgolide C],-0.00562 (inactive)
6,CC(C)=CCC[C@](C)(O)[C@H]1CC[C@]2(C)[C@@H]1[C@H](O)C[C@@H]1[C@@]3(C)CC[C@H](O)C(C)(C)[C@@H]3[C@@H](O[C@@H]3O[C@H](CO)[C@@H](O)[C@H](O)[C@H]3O)C[C@]12C [Ginsenoside Rh1],0.0296 (inactive)
7,CN1CCc2cc3c(cc2C1O)OCO3 (stereo not given) [Hydrastinine hydrochloride],0.248 (inactive)
8,C[C@]12CC[C@H](O)C[C@@H]1CC[C@@H]1[C@@H]2CC[C@]2(C)C(=O)CC[C@@H]12 [Epiandrosterone],-0.0121 (inactive)
9,NCC(O)c1ccc(O)cc1 (stereo not given) [Octopamine hydrochloride],-0.206 (inactive)
10,N#CCCN [3-Aminopropionitrile fumarate],-0.137 (inactive)
11,CNC(=O)Oc1ccc2c(c1)[C@]1(C)CCN(C)[C@@H]1N2C [Physostigmine Salicylate],0.126 (inactive)
12,COc1ccc2c3c([nH]c2c1)C(C)=NCC3 [Harmaline],-0.11 (inactive)
13,C[C@]12CCC(=O)C=C1CC[C@@H]1[C@@H]2C(=O)C[C@]2(C)C(=O)CC[C@@H]12 [Adrenosterone],-0.0418 (inactive)
14,NCCc1ccccc1 [Phenethylamine],-0.183 (inactive)
15,CCN1C[C@]2(COC)[C@H](O)C[C@H](OC)[C@@]34[C@@H]5C[C@@]6(O)[C@H](OC(=O)c7ccccc7)[C@@H]5[C@@](OC(C)=O)([C@@H]([C@H](OC)[C@H]23)[C@@H]14)[C@@H](O)[C@@H]6OC [Aconitine],-0.116 (inactive)
16,C[C@]12CC[C@H](O)C[C@H]1CC[C@@H]1[C@@H]2CC[C@]2(C)[C@@H](c3ccc(=O)oc3)CC[C@]12O [Bufalin],0.985 (active)
17,CC1=CC(=O)c2c(O)cccc2C1=O [Plumbagin],1 (active)
18,CC(C)(C)[C@]1(O)CC2OC(=O)CC23C(=O)OC2OC(=O)[C@H](O)C231 (stereo not given in full) [Bilobalide],0.155 (inactive)
19,"CN1CCc2cc3c(cc2C1C1OC(=O)c2c1ccc1c2OCO1)OCO3 (single isomer, unassigned; (+)) [(+)-Bicuculline]",-0.023 (inactive)
20,CC(=O)O[C@H]1C[C@H](O[C@H]2[C@@H](O)C[C@H](O[C@H]3[C@@H](O)C[C@H](O[C@H]4CC[C@@]5(C)[C@H](CC[C@@H]6[C@@H]5C[C@@H](O)[C@]5(C)[C@@H](C7=CC(=O)OC7)CC[C@]65O)C4)O[C@@H]3C)O[C@@H]2C)O[C@H](C)[C@H]1O[C@@H]1O[C@H](CO)[C@@H](O)[C@H](O)[C@H]1O [Lanatoside C],0.994 (active)

row,SMILES,inhibition of cell viability
1,O=C(O)C1C2CCC(O2)C1C(=O)O (stereo not given) [Sodium Demethylcantharidate],0.314 (inactive)
2,CN1[C@H]2C[C@H](OC(=O)[C@H](CO)c3ccccc3)C[C@@H]1[C@@H](O)C2 [Anisodamine],0.2 (inactive)
3,O=c1cccc2n1C[C@@H]1CNC[C@H]2C1 [Cytisine],-0.243 (inactive)
4,O=C(/C=C/c1ccccc1)OC[C@H]1O[C@@H](O[C@@H]2OC=C[C@H]3[C@H](O)[C@@H]4O[C@]4(CO)[C@@H]23)[C@H](O)[C@@H](O)[C@@H]1O [Picroside I],0.253 (inactive)
5,CCC1=CC2CN3CCc4c([nH]c5ccccc45)C(C(=O)OC)(C2)C13 (stereo not given) [Catharanthine sulfate],0.191 (inactive)
6,CC(=O)O[C@H]1C(=O)[C@@]2(C)[C@H]([C@H](OC(=O)c3ccccc3)[C@]3(O)C[C@H](O)C(C)=C1C3(C)C)[C@]1(OC(C)=O)CO[C@@H]1C[C@@H]2O [Baccatin III],0.535 (active)
7,O=c1ccc2ccc3occc3c2o1 [Isopsoralen],-0.0131 (inactive)
8,C=CCCCCCCCCC(=O)O[C@H]1CC[C@H]2[C@@H]3CCC4=CC(=O)C=C[C@]4(C)[C@H]3CC[C@]12C [Boldenone Undecylenate],-0.203 (inactive)
9,C[C@@H]1O[C@@H](O[C@H]2C[C@@H](O)[C@]3(CO)[C@H]4[C@H](O)C[C@]5(C)[C@@H](C6=CC(=O)OC6)CC[C@]5(O)[C@@H]4CC[C@]3(O)C2)[C@H](O)[C@H](O)[C@H]1O [Ouabain octahydrate],0.99 (active)
10,COc1cccc2c1cc([N+](=O)[O-])c1c(C(=O)O)cc3c(c12)OCO3 [Aristolochic Acid],0.49 (inactive)
11,CC1=C2C(=O)[C@H]3[C@@H](CC=C4C[C@@H](O)CC[C@@]43C)[C@@H]2CC[C@]12O[C@@H]1C[C@H](C)CN[C@H]1[C@H]2C [Jervine],0.601 (active)
12,COc1ccc2c(c1)[nH]c1c(C)nccc12 [Harmine hydrochloride],0.813 (active)
13,C[C@@H]1CC[C@@]2(OC1)O[C@H]1[C@@H](O)[C@H]3[C@@H]4CC[C@H]5C[C@@H](O[C@@H]6O[C@H](CO)[C@H](O[C@@H]7O[C@H](CO)[C@@H](O)[C@H](O[C@@H]8OC[C@@H](O)[C@H](O)[C@H]8O)[C@H]7O[C@@H]7O[C@H](CO)[C@H](O)[C@H](O[C@@H]8O[C@H](CO)[C@@H](O)[C@H](O)[C@H]8O)[C@H]7O)[C@H](O)[C@H]6O)[C@H](O)C[C@]5(C)[C@H]4CC[C@]3(C)[C@H]1[C@@H]2C [Digitonin],1.01 (active)
14,C[C@H]1CCC/C=C/[C@@H]2C[C@H](O)C[C@H]2[C@H](O)/C=C/C(=O)O1 [Brefeldin A],0.704 (active)
15,C1=C2CCCN[C@H]2[C@@H]2C[C@H]1[C@H]1CCCCN1C2 [Aloperine],0.311 (inactive)
16,C[C@]12CC[C@H](O)CC1=CC[C@@H]1[C@@H]2CC[C@]2(C)C(=O)CC[C@@H]12 [Dehydroepiandrosterone],0.0365 (inactive)
17,COc1cc([C@@H]2c3cc4c(cc3[C@H](O)[C@H]3COC(=O)[C@H]23)OCO4)cc(OC)c1OC [Podophyllotoxin],0.839 (active)
18,CCN1C[C@]2(OC(=O)c3ccccc3NC(C)=O)CC[C@H](OC)[C@@]34[C@@H]2C[C@@H]([C@@H]13)[C@@]1(O)C[C@H](OC)[C@H]2C[C@@H]4[C@]1(O)[C@H]2OC [Lappaconitine],-0.0777 (inactive)
19,CC[C@H](C)[C@H]1O[C@]2(C=C[C@@H]1C)C[C@@H]1C[C@@H](C/C=C(\C)[C@@H](O[C@H]3C[C@H](OC)[C@@H](O[C@H]4C[C@H](OC)[C@@H](O)[C@H](C)O4)[C@H](C)O3)[C@@H](C)/C=C/C=C3\CO[C@@H]4[C@H](O)C(C)=C[C@@H](C(=O)O1)[C@]34O)O2.CO[C@H]1C[C@H](O[C@H]2[C@H](C)O[C@@H](O[C@@H]3/C(C)=C/C[C@@H]4C[C@@H](C[C@]5(C=C[C@H](C)[C@@H](C(C)C)O5)O4)OC(=O)[C@@H]4C=C(C)[C@@H](O)[C@H]5OC/C(=C\C=C\[C@@H]3C)[C@]54O)C[C@@H]2OC)O[C@@H](C)[C@@H]1O [Abamectin],1.01 (active)
20,COc1ccc2c(c1O)-c1c(OC)c(OC)cc3c1[C@H](C2)N(C)CC3 [S-Isocorydine(+)],0.0897 (inactive)

# — the supplement of paper PMC11634586
